Results taken from PubChem BioAssay (NCI).
About 83,000 compounds went through this panel and 20% of them were active in at least one assay; those are over-represented in the sample as a whole.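 Values shown are percent growth following 48 h exposure of cells in 96-well plates to a single concentration of compound; below 10 was considered active.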 Calls of active or inactive are those of the source.

What was measured:
Assay in all cases: NCI-60 one-dose screen, 48 h (100 = growth as untreated, 0 = no growth, -100 = all killed)
Conditions in all cases: 10 µM unless noted
[1] = system: SK-MEL-2 melanoma
[2] = system: EKVX NSCLC
[3] = system: SN12C renal
[4] = system: UO-31 renal
[5] = system: TK-10 renal
[6] = system: ACHN renal
[7] = system: CAKI-1 renal
[8] = system: A498 renal
[9] = system: CCRF-CEM leukemia
[10] = system: MOLT-4 leukemia

Measured: growth

COc1cc(/C=C/C(=O)c2c(C)oc3nc[nH]c(=O)c23)cc(OC)c1OC
inactive: [1] 82.5% | [2] 61.9% | [3] 79.8% | [4] 63.2% | [5] 151% | [6] 74.7% | [7] 72.7% | [8] 93.4% | [9] 34% | [10] 68.4%

CCOc1nc(-c2ccccc2)cc2c(O)c(C(=O)N/N=C/c3ccc(O)cc3O)[nH]c(=O)c12
inactive: [2] 36.2% | [3] 39.1% | [5] 52.1% | [8] 65.3% | [10] 17.3%
active: [1] -8.71% | [4] -13.2% | [6] 9.99% | [7] 8.55% | [9] -33.9%

COc1ccc(/C=C/C(=O)c2cc(O)ccc2O)cc1
inactive: [1] 101% | [2] 93% | [3] 93.7% | [4] 73.1% | [5] 95.3% | [6] 84.9% | [7] 67.7% | [8] 109% | [9] 41.1% | [10] 79.2%

Cc1nn(-c2ccc(F)cc2)c2ncnc(Oc3ccc(NC(=O)Nc4ccc(Cl)c(C(F)(F)F)c4)cc3)c12
inactive: [1] 102% | [2] 105% | [3] 95.1% | [4] 100% | [5] 104% | [6] 102% | [7] 95.3% | [8] 99.2% | [9] 102% | [10] 104%

CCC(=O)c1ccc(Cl)s1
inactive: [1] 102% | [2] 117% | [3] 101% | [4] 98% | [5] 103% | [6] 107% | [7] 102% | [8] 98.4% | [9] 101% | [10] 94%

Cn1c(O)c(N=NC(=O)c2cc(-c3ccccc3)on2)c2ccccc21
inactive: [1] 95.3% | [2] 88.5% | [3] 100% | [4] 88% | [5] 125% | [6] 100% | [7] 90.4% | [8] 85.8% | [9] 108% | [10] 105%

C=CC(COC(c1ccccc1)(c1ccccc1)c1ccccc1)N(CC)CC (stereo not given)
active: [10] 8.88%
inactive: [1] 85.8% | [2] 76.1% | [3] 58.3% | [4] 59.4% | [5] 79.8% | [6] 81.7% | [7] 67.1% | [8] 73.8% | [9] 59.3%

COc1ccc(S(=O)(=O)N2CCN(C)CC2)cc1NC(=O)c1[nH]c(C)c2c1CCCCC2=O
inactive: [1] 79.6% | [2] 58.4% | [3] 60.4% | [4] 37% | [5] 33.4% | [6] 58.6% | [7] 21.2% | [8] 60.9% | [9] 75.5% | [10] 81.4%

COc1ccc(-c2nc3cc(C(=O)Nc4cc(OC)c(OC)c(OC)c4)ccc3n2C2CCCCC2)cc1
inactive: [1] 95.6% | [2] 91.8% | [3] 91.7% | [4] 78.7% | [5] 111% | [6] 93.2% | [7] 97.4% | [8] 113% | [9] 94.3% | [10] 83.1%

O=C1/C(=C/c2ccc(Cl)cc2)SC(=S)N1CCc1ccc(O)cc1
inactive: [1] 99.7% | [2] 93.8% | [3] 80.2% | [4] 54.6% | [5] 80.5% | [6] 99.1% | [7] 81.3% | [8] 87.6% | [9] 23.1% | [10] 54.3%

Cn1cc(-c2nonc2-c2c[nH]c3ccc(F)cc23)c2cccnc21
inactive: [1] 90.1% | [2] 63% | [3] 85.5% | [4] 63.3% | [5] 85.9% | [6] 78.5% | [7] 63.9% | [8] 85.1% | [9] 83% | [10] 63.4%

CC(=O)O[C@H]1CC[C@]2(C)[C@H]3CC=C4[C@@H]5CC(C)(C)CC[C@]5(C(=O)NCCNCCN)CC[C@@]4(C)[C@]3(C)CC[C@H]2C1(C)C
inactive: [1] 82.5% | [2] 28.8% | [8] 38.6%
active: [3] -89.9% | [4] -91.6% | [5] -79% | [6] -100% | [7] -68.7% | [9] -40.1% | [10] -39.9%

NC1=C(Cl)C(=O)c2ccc(S(N)(=O)=O)cc2C1=O
active: [1] -73.6% | [2] -77.6% | [3] -67.5% | [4] -95.9% | [5] -16.5% | [6] -95.6% | [7] -63.8% | [8] -99.5%
inactive: [9] 20.1% | [10] 11.8%

CCCCN1CCCn2c1nc1c2c(=O)n(CCC)c(=O)n1CCC
inactive: [1] 90.1% | [2] 97.2% | [3] 93.2% | [4] 76.8% | [5] 97.1% | [6] 88.4% | [7] 89.1% | [8] 80.2% | [9] 104% | [10] 103%

C#CCOc1ccc2ncnc(Nc3cccc(CNC(=O)C=C)c3)c2c1
inactive: [1] 104% [8.25 µM] | [2] 98.6% [8.25 µM] | [3] 95.5% [8.25 µM] | [4] 82.3% [8.25 µM] | [5] 91.5% [8.25 µM] | [6] 95.8% [8.25 µM] | [7] 96.3% [8.25 µM] | [8] 58.8% [8.25 µM] | [9] 111% [8.25 µM] | [10] 100% [8.25 µM]

COc1cccc(-c2nc3sccn3c2-c2ccnc(NCCNS(=O)(=O)c3ccccc3)c2)c1
active: [4] 5.71% | [7] 9.12%
inactive: [1] 30.1% | [2] 29.8% | [3] 28.9% | [5] 55.5% | [6] 10.4% | [8] 44.2% | [9] 10.1% | [10] 12%

COc1cc2c(cc1-c1c(C)noc1C)ncc1nc(C3CCCCC3)n([C@H](C)COC(F)F)c12
active: [8] -13.1%
inactive: [1] 69% | [2] 44.3% | [3] 58.4% | [4] 13.6% | [5] 33.2% | [6] 33.1% | [7] 29.2% | [9] 44.9% | [10] 47.6%

COc1cc(/C=C/c2cc(/C=C/c3ccc(O)c(OC)c3)n(-c3c(C)cccc3C)c(=O)n2)ccc1O
active: [1] -6.04% | [4] 1.61% | [6] 6.48% | [8] -6.94% | [9] 7.03% | [10] 6.55%
inactive: [2] 17.7% | [3] 11.6% | [5] 27.4% | [7] 17.2%

COc1ccc(C(=O)COc2cccc(/C=C3\CSc4ccccc4C3=O)c2)cc1
inactive: [2] 70.7% | [3] 29.6% | [4] 18% | [8] 85.4%
active: [1] -30.9% | [5] -5.8% | [6] -35.8% | [7] -47.9% | [9] -62.2% | [10] -65.7%

CCCOc1cc2ccccc2cc1C(=O)Nc1nc(N)c2c(ccc3nccc32)[nH]1
active: [1] -49.6% | [2] -73.7% | [3] -63.6% | [4] -65% | [5] -37.3% | [6] -80.9% | [7] -46.7% | [8] -87.6% | [9] -13% | [10] -40.9%

CC[C@]1(O)C[C@@H]2CN(CCc3c([nH]c4ccccc34)[C@@](C(=O)OC)(c3cc4c(cc3OC)N(C)[C@H]3[C@@](O)(C(N)=O)[C@H](O)[C@]5(CC)[C@@H]6C[C@@H]6CN6CC[C@]43[C@@H]65)C2)C1
inactive: [1] 22.4% | [2] 41.1% | [3] 27.6% | [4] 50% | [5] 53.5% | [6] 33% | [7] 32.8% | [9] 17.7% | [10] 17.1%
active: [8] -7.44%

CC(C)CC1C(=O)N2CCC[C@H]2C2(O)O[C@](NC(=O)C3C=C4c5cccc6[nH]c(Br)c(c56)C[C@H]4N(C)C3)(C(C)C)C(=O)N12 (stereo not given in full)
inactive: [1] 77.4% | [2] 54.6% | [3] 40.3% | [4] 36.2% | [5] 54.6% | [6] 43.6% | [7] 61.1% | [8] 76.5% | [9] 58.3% | [10] 15.9%

Nc1ccc(-c2cc3c(Nc4ccc(Oc5cccc(C(F)(F)F)c5)c(Cl)c4)ncnc3s2)cc1
inactive: [1] 88.1% | [2] 54.8% | [3] 57.3% | [4] 47.3% | [5] 90.3% | [6] 60.5% | [7] 60.3% | [8] 89.5% | [9] 48.9% | [10] 48.2%

O=c1c(F)cn(Cc2ccccc2CCl)c(=O)n1Cc1ccccc1CCl
inactive: [8] 76.3%
active: [1] 4.2% | [2] -4.31% | [3] -26.5% | [4] -80.4% | [5] -30.8% | [6] -81.8% | [7] -84.5% | [9] -42.9% | [10] -40.3%

Cc1cc(N2CCOCC2)nc(NCc2cc(Nc3ccnc4cc(Cl)ccc34)ccc2F)n1
active: [1] -61.6% | [2] 9.33% | [3] -72.7% | [4] -50.8% | [5] -14.7% | [6] -12.9% | [7] 3.58% | [8] -57.8% | [9] -10.4% | [10] -30.3%
